Measured values reported in PubChem BioAssay (NCATS).
Inconclusive results are not listed. Unmarked numbers belong to inactive results. Active and inactive are the calls of the source. The call rests on the fitted dose curve; in most records, active means well fitted inhibition curve with a large enough effect; inconclusive means small, poorly fitted or top-dose-only effect; inactive means flat fitted curve, though single readings scatter.

molecular target: Glutathione peroxidase 1 (Homo sapiens) (UniProt P07203); assay: Primary qHTS Assay for Inhibitors of Recombinant Selenoprotein Glutathione Peroxidase 1 (GPX1) (AID 1845191); details: recombinant GPX1, GR-coupled NADPH fluorescence, 15 min; series mostly up to 27.7 µM; activity, negative = inhibition: at the top concentration; further: nearly all actives have a fitted effect of over 65% in size
Sequence (P07203 whole entry, looked up): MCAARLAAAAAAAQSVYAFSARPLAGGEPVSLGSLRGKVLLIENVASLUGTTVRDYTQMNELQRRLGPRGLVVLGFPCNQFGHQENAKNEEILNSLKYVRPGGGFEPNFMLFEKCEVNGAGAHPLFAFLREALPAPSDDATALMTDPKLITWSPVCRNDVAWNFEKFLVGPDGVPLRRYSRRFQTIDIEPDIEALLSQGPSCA
Text: Assay Provider: Elias S.J. Arner MD PhD.
Department of Medical Biochemistry and Biophysics
Karolinska Institutet, Solna, Stockholm, Sweden
Selenoprotein glutathione peroxidases (GPX), like the ubiquitously expressed GPX1 and the ferroptosis modulator GPX4, enact their antioxidant activities by reducing hydroperoxides using glutathione. […] GPX1 and GPX4 inhibitors have thus shown promise as anti-cancer agents. Existing inhibitors are often promiscuous, or modulate GPX activity only indirectly, so novel direct inhibitors identified through screening against GPX1 and GPX4 could be valuable. Here, we developed optimized glutathione reductase (GR)-coupled GPX assays for the biochemical high-throughput screen (HTS) of almost 12,000 compounds with known mechanisms of action. Initial hits were triaged using a GR counter-screen, assessed for isoform specificity using a separate GPX2 assay, and were assessed for general selenocysteine-targeting activity using a thioredoxin reductase (TXNRD1) assay. With this suite of assays, we identified novel GPX1/GPX2- and GPX4-specific inhibitors and can here present a validated pipeline for future discovery research for selenoprotein-targeting agents.
SEQUENCE No. (e.g., 1, 2, 3, etc.); […] (e.g., Cells, Incubation, Reagent, etc.); VALUE; DESCRIPTION.
1; Reagent 1; 3 uL; GPx1 enzyme or no enzyme control in 1536-well, black, solid Greiner assay plate.
2; Compound; 25 nL; Kalypsis pin tool (Wako USA) equipped with a 1536-well pin head.
3; Incubation; 30 min; room temperature.
4; Reagent 2; 1 uL; 10 nM GPX1, 1 mM GSH, 0.5 mM CHP, 0.5 mM NADPH, 100 nM GR, 0.01% BSA substrate
5; Detection; Fluorescence; ViewLux microplate reader, excitation 340 nm and emission 450 nm.
6; Incubation; 15 min; room temperature.
7; Detection; Fluorescence; ViewLux microplate reader, excitation 340 nm and emission 450 nm.
NOTES (numbers refer to Sequence numbers above)
1. 3 uL of 16.66 nM GPX1 and 0.016% BSA in assay buffer (50 mM Tris-HCl, 2 mM EDTA (pH 7.5), 150 mM NaCl) was added to columns 3-48 of 1536-well assay plates using a BioRAPTR Flying Reagent Dispenser (Let's Go Robotics (LGR), Carlsbad, CA). A no-enzyme control (0.01% BSA in TES assay buffer) was added to columns 1-2.
2. 25 nL of test compounds and DMSO controls were added to each well with a pin tool (Kalypsys).
3. The assay plates were incubated for 30 minutes at room temperature.
4. 1 uL of master mix (500 nM glutathione reductase (GR), 5 mM reduced glutathione (GSH), 2.5 mM NADPH in assay buffer) was added. 1 uL of cumene hydroperoxide (CHP) ([2.5 mM] in 50% EtOH) was then added within 5 minutes to initiate the reaction. Final concentrations were: 10 nM GPX1, 1 mM GSH, 0.5 mM CHP, 0.5 mM NADPH, 100 nM GR, 0.01% BSA.
5. Initial fluorescence readout (t=0) at 340/450 nm was measured using a ViewLux multimodal detector (PerkinElmer, Waltham, MA).
7. Endpoint fluorescence readout (t=15) at 340/450 nm was measured 15 min after room temperature incubation.
On the % scale 0 is the no-effect control and ±100 the full control effect.

Row | Compound | activity, negative = inhibition | outcome | Potency
1 | COc1cc(O)c2c(c1Cl)CC(C)OC2=O (stereo not given) | -12.3% [at 48.8 µM] | – | –
2 | CCc1cc(CC[C@]2(C3CCCC3)CC(O)=C(Cc3nc4nc(C)cc(C)n4n3)C(=O)O2)cc(CC)n1 | -8.81% [at 48.8 µM] | – | –
3 | CN1CCN(C(=O)c2cc3cc(Cl)ccc3[nH]2)CC1 | -8.19% [at 48.8 µM] | – | –
4 | C[C@@H](CC[C@@H]1[C@@]2(C)CCCC(C)(C)C2CC[C@@]1(C)O)CC(=O)O (stereo not given in full) | -10.4% | – | –
5 | CC1(C)CC[C@]2(C(=O)O[C@@H]3O[C@H](CO)[C@@H](O)[C@H](O)[C@H]3O)CC[C@]3(C)C(=CCC4[C@@]5(C)CC[C@H](O[C@H]6O[C@H](CO)[C@@H](O)[C@H](O[C@@H]7O[C@H](CO)[C@@H](O)[C@H](O)[C@H]7O)[C@H]6O)C(C)(C)C5CC[C@]43C)[C@@H]2C1 (stereo not given in full) | – | inactive [at 15.3 µM] | –
6 | CC(=O)OCC(Cc1ccccc1)NC(=O)C(Cc1ccccc1)NC(=O)c1ccccc1 (stereo not given) | – | inactive | –
7 | C[C@@H]1O[C@@H](OC[C@H]2O[C@@H](OCc3ccccc3)[C@H](O)[C@@H](O)[C@@H]2O)[C@H](O)[C@H](O)[C@H]1O | -8.3% | – | –
8 | COc1cccc(OC)c1-c1ccc(C[C@H](NC(=O)c2c(Cl)cccc2Cl)C(=O)O)cc1 | – | inactive [at 48.8 µM] | –
9 | COc1ccc(-n2[nH]c3c(cnc4ccccc43)c2=O)cc1 | – | inactive [at 48.8 µM] | –
10 | CC1CC(=O)[C@]2(O)C(C(=O)OCCc3ccc(O)c(O)c3)=CO[C@@H](O[C@@H]3O[C@H](CO)[C@@H](O)[C@H](O)[C@H]3O)[C@H]12 (stereo not given in full) | – | inactive | –
11 | CC1=COC(OC2OC(CO)C(O)C(O)C2O)C2C(CO)CC(OC(=O)/C=C/c3ccc(O)cc3)C12 (stereo not given) | – | inactive | –
12 | CC1=C2C(=O)C=C(CO[C@@H]3O[C@H](CO)[C@@H](O)[C@H](O)[C@H]3O)[C@@H]2[C@H]2OC(=O)[C@H](C)[C@@H]2CC1 | -11.3% | – | –
13 | COc1ccc(C2COc3cc(O)ccc3C2)c(O)c1OC (stereo not given) | – | inactive [at 48.8 µM] | –
14 | C/C=C/C=C/C=C/C(=O)OC1C=C2C(O)OC(=O)[C@]2(O)[C@@]2(C)CCCC(C)(C)[C@H]12 (stereo not given in full) | -21.2% | – | –
15 | CCOc1ccc(-c2cc(NC(=O)c3c(F)cccc3F)c(C(=O)O)s2)cc1 | – | inactive [at 48.8 µM] | –
16 | O=C(N[C@@H]1CC[C@@H](c2cccc(F)c2F)CN(CC(F)(F)F)C1=O)N1CCC(n2c(=O)[nH]c3ncccc32)CC1 | – | inactive [at 48.8 µM] | –
17 | Cc1occc(=O)c1O[C@@H]1O[C@H](CO[C@@H]2OC[C@](O)(CO)[C@H]2O)[C@@H](O)[C@H](O)[C@H]1O | -4.08% | – | –
18 | CC1(C)CC[C@]2(C(=O)O[C@@H]3O[C@H](CO)[C@@H](O)[C@H](O)[C@H]3O)[C@H](O)C[C@]3(C)C(=CCC4[C@@]5(C)CC[C@H](O[C@@H]6OC[C@@H](O)[C@H](O)[C@H]6O)[C@@](C)(C(=O)O)C5CC[C@]43C)[C@@H]2C1 (stereo not given in full) | -2.14% [at 15.3 µM] | – | –
19 | C=C1C(OC(C)=O)CCC2(C)CC3(O)OC(=O)C(C)=C3CC12 (stereo not given) | 4.25% | – | –
20 | COCCCc1sc(-c2ccccc2)nc1C(=O)Nc1ccccc1-c1nc2cc(CN3CCCC3)cnc2s1 | – | inactive | –

Row | Compound | activity, negative = inhibition | outcome | Potency
21 | COC(=O)C1(C)CCCC2(C)c3ccc(C(C)C)cc3C(O)C(O)C12 (stereo not given) | -13.8% | – | –
22 | CC1CC(O)/C=C/C(O)/C=C\C(=O)O1 (stereo not given) | -2.77% [at 48.8 µM] | – | –
23 | CCC(=O)OCC(=O)[C@@]1(OC(=O)CC)[C@@H](C)C[C@H]2[C@@H]3CCC4=CC(=O)C=C[C@]4(C)[C@@]3(F)[C@@H](O)C[C@@]21C | – | – | inactive
24 | C=C1CC[C@H]2[C@@](C)(CCC(OC3OC(CO)C(O)C(O)C3O)[C@@]2(C)CO)C1C(=O)CC1=CCOC1=O (stereo not given in full) | – | inactive | –
25 | COc1ccc(OC2OC(CO[C@@H]3O[C@@H](C)[C@H](O)[C@@H](O)[C@H]3O)C(O)C(O)C2O)cc1OC (stereo not given in full) | -8.75% | – | –
26 | COc1ccc2c(c1)N1C(=O)C[C@@]34C=CC[N@+]5([O-])CC[C@H]2[C@H](CC3)[C@@]145 | -5.27% | – | –
27 | CC1CC2OCC3(O)CCC(O)C(C14CC(c1ccoc1)OC4=O)C23CO (stereo not given) | 4.84% | – | –
28 | NC1Nc2ccccc2C1(N)CC1NC(=O)C(Cc2ccccc2)NC(=O)C(Cc2ccccc2)NC1=O (stereo not given) | -11.8% | – | –
29 | C=C1C(=O)O[C@@H]2/C=C(\C)CC/C=C(\C(=O)O[C@@H]3O[C@H](CO)[C@@H](O)[C@H](O)[C@H]3O)CC[C@@H]12 | -12.3% | – | –
30 | COc1cc2nc(=NC(=O)c3cccnc3)n3c(c2cc1OC)NCC3 | – | inactive [at 48.8 µM] | –
31 | C=CCc1cc(OC)c(OC(C)C(O)c2ccc(O)c(OC)c2)c(OC)c1 (stereo not given) | -23.9% | – | –
32 | C[C@H]1[C@H](C)CC[C@]2(C(=O)OC3OC(CO)C(O)C(O)C3O)CC[C@]3(C(=O)O)C(=CCC4[C@@]5(C)CC[C@H](O[C@@H]6O[C@@H](C)[C@H](OC7OC(CO)C(O)C(O)C7O)[C@@H](O)[C@H]6O)C(C)(C)C5CC[C@]43C)[C@H]12 (stereo not given in full) | -13.6% [at 15.3 µM] | – | –
33 | C[C@@H]1O[C@@H](O[C@H]2[C@H](Oc3cc(O)c(C(=O)CCc4ccc(O)cc4)c(O)c3)O[C@H](CO)[C@@H](O)[C@@H]2O)[C@H](O)[C@H](O)[C@H]1O | -8.74% [at 48.8 µM] | – | –
34 | COc1cc(OC)cc(-c2ccc3c(-c4ccc(F)cc4)[nH]nc3n2)c1 | – | inactive [at 48.8 µM] | –
35 | Nc1ncnc2c1c(COc1cccc(Cl)c1)nn2C1CCOCC1 | 2.46% [at 48.8 µM] | – | –
36 | CC1(C)O[C@H]2CC(=O)OC[C@@]23C1=C(O)C(=O)[C@]1(C)C3CC[C@@]2(C)[C@H](c3ccoc3)OC(=O)[C@H]3O[C@]321 (stereo not given in full) | – | inactive | –
37 | O=C(O)c1ccncc1Nc1nn(CCN2CCC(F)(F)CC2)c2ccc(F)cc12 | -15.2% [at 48.8 µM] | – | –
38 | COc1ccc(/C=C/C(=O)O[C@@H]2[C@@H](OC(C)=O)[C@@H](OC(C)=O)[C@H](O[C@H]3[C@@H]4C=CO[C@@H](O[C@@H]5O[C@H](CO)[C@@H](O)[C@H](O)[C@H]5O)[C@@H]4[C@@]4(CO)O[C@@H]34)O[C@H]2C)cc1 | – | inactive [at 15.3 µM] | –
39 | O=C(Nc1ccc(N2CCC(C(=O)N3CCOCC3)CC2)cc1)c1cnc(Oc2ccccc2)nc1 | 2.42% [at 48.8 µM] | – | –
40 | CCCCC(=O)N1c2ccccc2NC2=C(C(=O)CCC2)C1c1ccccc1Cl (stereo not given) | – | inactive [at 48.8 µM] | –
